Test results reported in PubChem BioAssay (NCI).
“And” between values parts separate entries of the source, which are not always exact repeats. Equal values may be shown once. This is part of a sample that, as a whole, favours compounds with a hit. Of some 83,000 tested, about 20% had one in any assay.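 How to read the values: 0–100, growth inhibition (40 = 60% inhibited); 0, no net growth; -100 to 0, cell death (-40 = 40% of starting cells died; -100 = all dead).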 The source made the active and inactive calls. How the source made its calls: active means growth percent below 10; inactive means the rest.

Tested on: MDA-MB-468 breast
Assay: NCI-60 one-dose screen, 48 h (100 = growth as untreated, 0 = no growth, -100 = all killed)
Settings: 10 µM unless noted

Compound | growth
C=CCN1CCCC1=O | 96.5% (inactive)
N#CCc1ncc(-c2ccc(C(F)(F)F)cc2)c(NC2CCCCCC2)n1 | 42.3% [100 µM] (inactive)
CCOC(=O)N1CCN(c2nc(Nc3cc(C)[nH]n3)c3ccccc3n2)CC1 | 30.6% (inactive)
COC(=O)C1=COC(C)C2C[n+]3ccc4c([nH]c5ccccc54)c3CC12 (configuration not stated) | 94.2% (inactive) and 85.8% (inactive)
O=C(O)CCCN1C(=O)CSC1=S | 99.3% (inactive)
O=[N+]([O-])c1ccc(/C(=C/c2ccccc2)[n+]2ccccc2)cc1 | 101% (inactive)
CC/C=C\C[C@@H](O)C/C=C1/C(=O)C=C[C@H]1C/C=C\CCCC(=O)OC | 15.9% (inactive)
N#Cc1cccc(C2C3=C(COC3=O)N(CCO)c3cc4c(cc32)CCC4)c1 (configuration not stated) | 3.97% (active)
COc1ccc2nc3cc(Cl)ccc3c(N3CCN(c4ccnc(N5CCOCC5)n4)CC3)c2c1 | -54.8% (active)
Cc1ccc2c(n1)C(=O)C(Cl)=C(Nc1ccc(C#N)cc1)C2=O | 51.4% (inactive)
CC(=O)c1cccc(O)c1 | 110% (inactive)
CN1CCCCC1CCN1c2ccccc2Sc2ccc(Cl)cc21 (configuration not stated) | 30.2% (inactive)
CCN(CC)C12CCCCC1(C)C(C#N)(C#N)C(C#N)=C(N)O2 (configuration not stated) | 93.5% (inactive)
COc1ccc(S(=O)(=O)NCCCNc2nccc(-c3[nH]c(-c4ccccc4)nc3-c3ccc(Cl)c(O)c3)n2)cc1 | 78.3% (inactive)
O=C(NCc1ccccc1O)c1cccc2ccccc12 | 84.9% (inactive)
C#CCOC(=O)[C@]1(C)CCC[C@]2(C)[C@H]3C[C@H]4C(C(C)C)=C[C@]3(CC[C@H]21)[C@@H]1C(=O)CCC(=O)[C@@H]14 | 78% (inactive)
COc1ccc2cc(-c3nc4ccccc4s3)c(Cl)nc2c1OC | 103% (inactive)
CC(C)(C)OC(=O)N1CCC(O)[C@@H](O[Si](c2ccccc2)(c2ccccc2)C(C)(C)C)[C@H]1/C=C/c1ccccc1 (some centres not stated) | 15.2% (inactive)
CN1CCN(Cc2ccc(NC(=O)c3cncc(C#Cc4cnc5ccc(OCC(C)(C)O)nn45)c3)cc2C(F)(F)F)CC1 | -40.2% (active)

Compound | growth
O=C(Oc1ccc2c(c1)sc1nc(-c3ccccc3)[nH]c(=O)c12)C(F)(F)F | 37.9% (inactive)
C=C(C)[C@@H]1CC[C@]2(C(N)=O)CC[C@]3(C)[C@H](CC[C@@H]4[C@@]5(C)C/C(=C/c6cccnc6)[C@H](O)C(C)(C)[C@@H]5CC[C@]43C)[C@@H]12 | 23.6% [100 µM] (inactive)
C[C@H]1[C@H](C)CC[C@]2(C(=O)O)CC[C@]3(C)C(=CC[C@@H]4[C@@]5(C)C/C(=C/c6ccco6)C(=O)C(C)(C)[C@@H]5CC[C@]43C)[C@H]12 | -38% [100 µM] (active)
C#CCOc1ccccc1C(OC(=O)c1ccccc1)C(=O)NC(C)(C)C(C)(C)C (configuration not stated) | 80.5% (inactive)
COc1ccc(/C=C\c2cc(OC)c(OC)c(OC)c2)cc1OC(=O)c1cccc(Cn2cc(CCOC(=O)[C@H](N)Cc3cn(C)c4ccccc34)nn2)c1 | 13.9% (inactive)
O=C(/C=C(O)/C=C/c1ccc(SC(F)(F)F)cc1)/C=C/c1ccc(SC(F)(F)F)cc1 | 100% (inactive)
Cc1cc(Nc2cccc(F)c2)nc(NCc2ccccc2)n1 | 16.2% (inactive)
C/C(=N\Nc1cc(C)c2ccccc2n1)c1ccccn1 | -63.2% (active)
CN(C)CCC(=O)C1CC1 | 104% (inactive)
Cc1ccc(-c2csc(N(C(=O)N3CCN(c4cc5c(cc4F)c(=O)c(C(=O)O)cn5C4CC4)CC3)c3ccccc3)n2)cc1 | -6.73% (active)
NC(=Nc1ccccc1)SCCCSC(N)=Nc1ccccc1 | 85.8% (inactive)
Cc1onc(-c2c(F)cccc2Cl)c1-c1ncc(-c2ccc(Br)cc2)o1 | 28.4% (inactive)
CC(C)NCCCCCNc1cc(O)cc2cccnc12 | 18.6% (inactive)
COc1ccc(-c2nc(SC(C)C)nc(NNC(N)=O)c2C#N)cc1 | 80.5% (inactive)
CC1=NNC(=O)C1C (configuration not stated) | 95.8% (inactive)
C[C@@H]1CC[C@@H]2[C@@H]1[C@H](OC(=O)/C=C/c1ccccc1)[C@]1(C3CCCCC3)C[C@@H](NC(=O)CO)[C@@]2(C)O1 | 115% (inactive)
CC(C)c1[nH]nc2c(NCc3ccc(-c4ccccn4)cc3)nc(SCCN)nc12 | -60.3% (active)
Cc1cc(N2CCOCC2)nc(N(CCNc2ccnc3cc(Cl)ccc23)Cc2ccco2)n1 | 23.5% (inactive)
